ALDH1A1 inh: ALDH1A1 (human) enzyme inhibition. P00352. Purified ALDH1A1, NADH fluorescence, propionaldehyde substrate. Potency, µM (highest dose often 75.3 µM), inactives show top-dose activity, negative = inhibition, actives largely listed as inhibitors. hit rate 7.3% among 220,000. AID 1030; active = well fitted inhibition curve with a large enough effect, not every such curve was filed as active; inconclusive = small, poorly fitted or top-dose-only effect, or another doubt; inactive = no such curve, though single readings can be large or run the other way;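 note: potency is the fitted concentration of half-maximal effect; plate controls were no enzyme wells and a reference inhibitor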
Target sequence (P00352 whole entry, looked up): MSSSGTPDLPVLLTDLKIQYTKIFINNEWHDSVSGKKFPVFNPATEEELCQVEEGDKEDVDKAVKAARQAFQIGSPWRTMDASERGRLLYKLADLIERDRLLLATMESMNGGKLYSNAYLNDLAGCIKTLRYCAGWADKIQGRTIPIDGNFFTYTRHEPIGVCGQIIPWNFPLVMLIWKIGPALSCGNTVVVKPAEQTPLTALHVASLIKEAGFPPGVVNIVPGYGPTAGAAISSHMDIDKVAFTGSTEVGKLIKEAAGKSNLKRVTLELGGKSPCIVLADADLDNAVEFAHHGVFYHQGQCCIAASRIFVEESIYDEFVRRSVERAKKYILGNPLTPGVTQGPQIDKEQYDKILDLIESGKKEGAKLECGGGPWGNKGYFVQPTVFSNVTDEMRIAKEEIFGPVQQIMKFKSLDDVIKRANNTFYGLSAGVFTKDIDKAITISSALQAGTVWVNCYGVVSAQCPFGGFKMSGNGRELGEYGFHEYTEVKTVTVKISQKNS
NPSR antagonist: neuropeptide S receptor (human) antagonism, cAMP; hit rate 1% among 220,000; Q6W5P4; CHO-NPSR cells, cAMP TR-FRET, antagonist mode; Potency, µM (highest dose often 38.3 µM), for inactives: at the highest dose activity change, negative = inhibition, hits mostly inhibitors; note: potency is the fitted concentration of half-maximal effect; nearly all actives have a fitted effect of over 50% in size
IMPase cell inh: cell-permeable inhibitors of inositol monophosphatase (IMPase); CHO-M1 cells, IP1 accumulation, HTRF TR-FRET ratio; inhibition (IP1 accumulation), % at 46.1 µM; 120,000 tested, under 10 active; active = well fitted curve in the direction sought with a large enough effect in the signal ratio, not every such curve was filed as active; inconclusive = small, poorly fitted or top-dose-only effect, or a change in a side signal; inactive = no such curve, though single readings can be large or run the other way; the % refers to the signal ratio;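 note: cells stimulated with carbachol in lithium chloride buffer; plate controls were DMSO basal wells for no effect and reference inhibitor wells for full effect; higher means more IMPase inhibition seen as more IP1 and lower FRET ratio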
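CHO-M1 cells (CHO stably expressing M1 receptor), compound up to 46 uM final, stimulated with carbachol (50 uM as added) in buffer with 50mM LiCl, pH 7.4, 30 min at 37C. Cytosolic IP1 read by TR-FRET; AC50 from Hill fits.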
PNC inhibitor: blocks assembly of the perinucleolar compartment. PC3M PTB-GFP, PNC prevalence imaging, 16 h; stronger effect = lower value. AID 2417. hit rate 3.1% among 140,000. activity change (PNC), negative = inhibition, % at 10 µM;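 active = readout at or below -70, meaning at least 70% loss of cells showing the perinucleolar compartment, a nuclear body marking cancer cells; inconclusive = readout between -30 and a set limit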;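 note: plate controls were DMSO wells for no effect and camptothecin positive control wells for full effect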
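Compounds are pinned in duplicate onto adhered PC3M cells stably expressing GFP-tagged PTB and incubated 16 h at 37 C. Cells are then fixed, nuclei stained with Hoechst, and PNC-positive cells counted.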
IMPase Li inh: cell-permeable IMPase inhibitors with lithium potentiation; CHO-M1 cells, IP1 TR-FRET (IP-One), carbachol + lithium; Potency, µM (top dose mostly 59.4 µM), for the others: at the top dose activity, negative = IMPase inhibition, actives largely listed as inhibitors; hit rate 0.35% among 210,000;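 note: IP1 builds up when IMPase is blocked and the TR-FRET signal falls; potency is the fitted concentration of half-maximal effect; plate controls were basal vehicle for no effect and high inhibitor control for full effect; nearly all actives have a fitted effect of over 50% in size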
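Steps: plate 2000 CHO-M1 cells per well and culture 16–30 h; add compound and lithium; incubate 30 min, 37C; add d2-IP1 tracer and Eu cryptate anti-IP1 antibody in lysis buffer; read after 10 min at room temperature.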
HPGD block: HPGD (human) dehydrogenase inhibition. Potency, µM, for the others: at the highest dose activity change, negative = inhibition, actives largely listed as inhibitors. purified HPGD, NADH fluorescence kinetic, PGE2 substrate. hit rate 4.3% among 150,000. P15428; active = well fitted inhibition curve with a large enough effect, not every such curve was filed as active; inconclusive = small, poorly fitted or top-dose-only effect, or another doubt; inactive = no such curve, though single readings can be large or run the other way; note: potency is the fitted concentration of half-maximal effect
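20 nM HPGD preincubated 15 min at room temperature with compound in 50 mM Tris-HCl pH 8, 0.01% Tween 20. Started with 1 mM NAD+ and 30 uM prostaglandin E2; NADH fluorescence (360/450 nm) read 5 times over 30-s intervals, last minus first.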
An asterisk follows results filed as active; ? = inconclusive; nt = no result shown; [ ] = dose if it differs, or a comment. This is a sample that favours compounds with a hit; in the whole collection about 11% have one here. Unless noted, calls come from the whole dose curve; as a rule, active = well fitted curve in the direction sought with a large enough effect; inconclusive = small, poorly fitted or top-dose-only effect, or another doubt; inactive = no such curve, though single readings can be large; an effect the other way counts as inactive or inconclusive. Unless noted, % is set by controls: 0 for no effect and ±100 for the full control effect.

SMILES	ALDH1A1 inh	NPSR antagonist	IMPase cell inh	PNC inhibitor	IMPase Li inh	HPGD block
O=C(Cc1ccccc1)c1nc2ccccc2s1	-1%	-5%	nt	-2	-5%	22µM*
OC1(c2ccc(Cl)cc2)CN(c2ccccc2)C2=[N+]1CCS2 (configuration not stated)	-10%	10µM*	nt	nt	13%	nt
Nc1nc(SCc2ccccc2Cl)nc2nc3c(cc12)CCCC3	?	-13%[46.1 µM]	2	69	14%[38.3 µM]	-8%
COc1cc(C=O)ccc1OCCOCCOc1ccc(Cl)cc1	3.5µM*	-13%[46.1 µM]	-2	19	7%[38.3 µM]	-29%
COC(=O)C1=C(C)N(Cc2ccc(OC)cc2)C(=O)C1	3%	-18%[46.1 µM]	6[1.84 µM]	24	13%[38.3 µM]	-20%
Cc1cc(O)c(C=Nc2ccc(Cl)cn2)c(=O)o1	?	-2%[46.1 µM]	0	-13	15%[38.3 µM]	-22%
COc1cc(C2Nn3c(nnc3-c3ccccc3OC)S2)ccc1O (configuration not stated)	24µM*	-18%[46.1 µM]	-7[0.0738 µM]	-15	1%	?
CCN(c1ccc(NC(=O)CN2C(=O)NC3(CCOc4ccccc43)C2=O)cc1)C(C)C (configuration not stated)	?	-11%[46.1 µM]	-2	-5	39%[38.3 µM]	-21%
CC(=O)Nc1ccc(S(=O)(=O)N2CCCc3ccccc32)cc1	-7%	-10%[46.1 µM]	1	-2	27%[38.3 µM]	-13%
Cl/C(=C\n1cncn1)c1ccc(Cl)cc1Cl	?	nt	-2	nt	14%	14µM*
Cc1ccc(NC(=O)C(c2ccccc2)N(C)C)cc1Cl (configuration not stated)	1.4µM*	-33%	nt	nt	17%	nt
CN1OC2C(=O)N(c3ccccc3)C(=O)C2C1c1ccc(F)cc1 (configuration not stated)	8.9µM*	2%[46.1 µM]	-23	18	nt	nt
O=c1oc2ccccc2c(O)c1CN1CCCCC1	14µM*	-11%[46.1 µM]	-9	-26	6%[38.3 µM]	-27%
CC(C)Cn1c(/C=C/c2ccccc2)nc2ccccc21	?	-27%[46.1 µM]	-8	-14	nt	nt
COc1ccc(S(=O)(=O)n2ccc(-c3ccc(OCCN(C)c4ccccn4)cc3)n2)cc1	?	-20%[46.1 µM]	8	38	3%[38.3 µM]	-18%
CCS(=O)(=O)c1ccc(O)c(NC(=O)c2cc(OC)c(OC)c(OC)c2)c1	16µM*	-7%[46.1 µM]	6	?	-2%[38.3 µM]	-17%
O=[N+]([O-])c1ccc(Nc2nc(N/N=C\c3ccc4c(c3)OCO4)nc(N3CCCCC3)n2)cc1	?	?	4	24	-17%[38.3 µM]	-19%
CCCCC(=O)NCCc1c(Cc2ccccc2)[nH]c2ccccc12	?	nt	8	nt	14%	16µM*
CCCn1c(SCN2C(=O)c3ccccc3C2=O)nc2cc(Cl)ccc2c1=O	1%	?	nt	-23	-7%	-11%
CS(=O)(=O)c1cnc(-c2ccccc2)nc1-c1ccc(Cl)c(Cl)c1	-1%	?	nt	nt	-14%	nt
O=C(CSc1nc2ccc(S(=O)(=O)N3CCOCC3)cc2[nH]1)N1CCOCC1	3.5µM*	-8%[46.1 µM]	4	24	3%[38.3 µM]	3.5µM*
COc1ccc(-n2nc3c(c2NC(=O)c2ccc(Br)cc2)CS(=O)C3)cc1 (configuration not stated)	8%	4%[46.1 µM]	4	?	3%[38.3 µM]	-12%
Cc1ccccc1CSc1nc2c(c(=O)[nH]1)CCCC2	10%	6%[46.1 µM]	0	13	27%[38.3 µM]	4µM*
CNC(=O)CCCc1nc(-c2ccccc2Cl)no1	9%	?	-12	-22	12%[38.3 µM]	-1%
CC(C)CN1C(=O)c2ccccc2C1(O)Cc1ccccc1 (configuration not stated)	?	-19%[46.1 µM]	8	-16	23%	-16%
CCN(CC)c1nc(C)nc2c1sc(=S)n2C	-4%	-6%	nt	nt	?	nt
O=C(O)CCN1C(=O)/C(=C/c2ccc(-c3nc4ccccc4s3)o2)SC1=S	3.5µM*	-15%[46.1 µM]	5	-14	3%[38.3 µM]	13µM*
CCOc1cc(C(=O)NCc2nnc(SCC(=O)OC)n2C)cc(OCC)c1OCC	22%	-9%[46.1 µM]	-6	-13	9%	-6%
O=C(c1ccco1)N1CCN(C2CCCC2)CC1	-7%	-4%[46.1 µM]	2	-101*	-4%	-14%

High-throughput results: PubChem, National Center for Advancing Translational Sciences (NCATS)
